The supplement of paper PMC10849652
Targets with a hit are over-represented here; the source holds about 8,800 in all. About 0.5% of all pairs of compound and target were hits. Values without a mark were called inactive.

Compound: CN1CCN(CCOc2cc(OC3CCOCC3)c3c(Nc4c(Cl)ccc5c4OCO5)ncnc3c2)CC1 [saracatinib]
Test: log2 fold change, soluble protein after heating vs DMSO (PISA); higher = thermal stabilisation; K562 lysate, 10 uM; active = over 0.2 and 3.5 SD of the protein, either way, in both replicates (recomputed)
Procedure, shortened: (§1)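 Pellets of K562 cells were dounce-homogenised in PBS pH 7.4 with 1 mM MgCl2, and the crude extract was held at 1 mg/mL protein for a 30 min treatment with 10 μM compound. Aliquots were heated for 3 min over 48°C-58°C and pooled before NP-40 was added to 0.5% at 4°C. The supernatant from 21,000xg for 90 min was quantified by TMTpro 16plex LC-MS/MS with channel sums equalised. Values are reported from duplicates as log-two fold change in thermal stability relative to solvent controls.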

Sequence of UniProt Q9NTN9 (Q9NTN9 whole entry, looked up): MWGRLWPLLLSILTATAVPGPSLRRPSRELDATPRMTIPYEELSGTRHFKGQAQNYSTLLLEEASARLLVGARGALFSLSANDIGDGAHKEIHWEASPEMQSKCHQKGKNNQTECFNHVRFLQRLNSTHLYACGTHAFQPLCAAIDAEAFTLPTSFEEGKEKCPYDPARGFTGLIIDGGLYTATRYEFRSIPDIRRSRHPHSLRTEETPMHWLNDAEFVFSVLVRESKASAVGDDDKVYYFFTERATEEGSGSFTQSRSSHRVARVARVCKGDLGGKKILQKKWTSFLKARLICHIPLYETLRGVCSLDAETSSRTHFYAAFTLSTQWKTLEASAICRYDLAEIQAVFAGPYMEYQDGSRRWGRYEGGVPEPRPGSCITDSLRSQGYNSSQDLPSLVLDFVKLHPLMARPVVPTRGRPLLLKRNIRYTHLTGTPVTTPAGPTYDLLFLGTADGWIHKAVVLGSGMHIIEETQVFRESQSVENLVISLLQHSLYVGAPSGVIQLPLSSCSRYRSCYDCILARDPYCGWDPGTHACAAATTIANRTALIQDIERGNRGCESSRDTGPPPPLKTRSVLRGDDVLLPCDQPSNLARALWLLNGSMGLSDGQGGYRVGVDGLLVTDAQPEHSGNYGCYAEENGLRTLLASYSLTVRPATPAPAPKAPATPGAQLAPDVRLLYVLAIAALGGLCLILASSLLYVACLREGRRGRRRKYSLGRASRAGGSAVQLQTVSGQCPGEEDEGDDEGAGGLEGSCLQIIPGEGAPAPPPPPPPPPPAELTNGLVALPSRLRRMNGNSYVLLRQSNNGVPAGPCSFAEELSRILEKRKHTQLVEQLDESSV
Sequence of UniProt Q7L0Q8 (Q7L0Q8 whole entry, looked up): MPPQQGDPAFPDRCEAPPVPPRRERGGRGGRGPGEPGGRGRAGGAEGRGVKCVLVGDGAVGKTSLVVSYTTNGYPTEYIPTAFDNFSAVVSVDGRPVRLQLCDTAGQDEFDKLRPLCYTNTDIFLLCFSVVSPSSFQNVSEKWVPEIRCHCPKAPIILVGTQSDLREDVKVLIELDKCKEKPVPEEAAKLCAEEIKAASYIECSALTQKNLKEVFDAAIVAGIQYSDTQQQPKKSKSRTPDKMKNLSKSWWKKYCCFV
Sequence of UniProt O75943 (O75943 whole entry, looked up): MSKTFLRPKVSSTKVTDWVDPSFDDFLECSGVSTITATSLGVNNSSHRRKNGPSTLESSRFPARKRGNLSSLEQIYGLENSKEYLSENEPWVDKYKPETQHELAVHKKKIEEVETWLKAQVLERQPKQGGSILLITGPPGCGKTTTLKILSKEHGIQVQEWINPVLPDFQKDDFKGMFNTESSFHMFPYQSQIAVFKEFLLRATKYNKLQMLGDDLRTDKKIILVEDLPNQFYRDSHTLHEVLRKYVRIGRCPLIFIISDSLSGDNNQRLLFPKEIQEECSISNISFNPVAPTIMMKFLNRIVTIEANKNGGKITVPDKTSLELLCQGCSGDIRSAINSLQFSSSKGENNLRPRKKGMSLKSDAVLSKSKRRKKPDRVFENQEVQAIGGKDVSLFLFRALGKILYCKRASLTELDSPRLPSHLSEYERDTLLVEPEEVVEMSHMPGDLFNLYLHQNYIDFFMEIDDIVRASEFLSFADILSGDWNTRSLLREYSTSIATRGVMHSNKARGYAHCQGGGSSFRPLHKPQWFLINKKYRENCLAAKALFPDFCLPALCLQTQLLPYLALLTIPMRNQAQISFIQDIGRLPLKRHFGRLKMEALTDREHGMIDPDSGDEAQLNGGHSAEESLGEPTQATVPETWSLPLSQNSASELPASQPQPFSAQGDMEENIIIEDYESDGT
Sequence of UniProt O94761 (O94761 whole entry, looked up): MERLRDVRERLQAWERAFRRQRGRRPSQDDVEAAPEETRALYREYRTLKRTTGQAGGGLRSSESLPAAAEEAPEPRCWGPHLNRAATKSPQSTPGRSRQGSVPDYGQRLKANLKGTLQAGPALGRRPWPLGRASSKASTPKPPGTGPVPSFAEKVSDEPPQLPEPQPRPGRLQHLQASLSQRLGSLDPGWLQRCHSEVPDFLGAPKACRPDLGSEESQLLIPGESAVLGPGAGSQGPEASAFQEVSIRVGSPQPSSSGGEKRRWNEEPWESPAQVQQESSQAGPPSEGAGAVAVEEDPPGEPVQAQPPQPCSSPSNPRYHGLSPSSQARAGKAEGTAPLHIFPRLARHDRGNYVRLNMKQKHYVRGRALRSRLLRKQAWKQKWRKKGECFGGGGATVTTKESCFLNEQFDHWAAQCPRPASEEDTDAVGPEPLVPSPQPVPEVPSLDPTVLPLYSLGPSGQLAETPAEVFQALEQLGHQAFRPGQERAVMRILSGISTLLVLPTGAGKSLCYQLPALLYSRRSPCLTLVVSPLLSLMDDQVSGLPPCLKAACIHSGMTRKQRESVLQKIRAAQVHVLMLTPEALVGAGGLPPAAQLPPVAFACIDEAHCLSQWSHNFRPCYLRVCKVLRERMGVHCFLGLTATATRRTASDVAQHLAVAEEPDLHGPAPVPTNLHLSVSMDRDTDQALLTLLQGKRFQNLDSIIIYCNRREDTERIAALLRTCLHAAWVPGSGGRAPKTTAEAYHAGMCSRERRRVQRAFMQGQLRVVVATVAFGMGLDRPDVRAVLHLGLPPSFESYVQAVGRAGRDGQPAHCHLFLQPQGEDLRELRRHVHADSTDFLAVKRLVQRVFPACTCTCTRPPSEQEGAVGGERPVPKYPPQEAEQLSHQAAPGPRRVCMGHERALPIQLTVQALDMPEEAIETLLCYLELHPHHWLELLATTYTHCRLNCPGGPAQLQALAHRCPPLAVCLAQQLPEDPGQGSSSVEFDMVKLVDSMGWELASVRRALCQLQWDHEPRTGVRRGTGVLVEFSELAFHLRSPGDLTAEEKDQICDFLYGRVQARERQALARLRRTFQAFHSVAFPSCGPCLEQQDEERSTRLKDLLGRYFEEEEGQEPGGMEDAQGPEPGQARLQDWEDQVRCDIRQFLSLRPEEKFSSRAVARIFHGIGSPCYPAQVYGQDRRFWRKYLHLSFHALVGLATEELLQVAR
Sequence of UniProt Q99496 (Q99496 whole entry, looked up): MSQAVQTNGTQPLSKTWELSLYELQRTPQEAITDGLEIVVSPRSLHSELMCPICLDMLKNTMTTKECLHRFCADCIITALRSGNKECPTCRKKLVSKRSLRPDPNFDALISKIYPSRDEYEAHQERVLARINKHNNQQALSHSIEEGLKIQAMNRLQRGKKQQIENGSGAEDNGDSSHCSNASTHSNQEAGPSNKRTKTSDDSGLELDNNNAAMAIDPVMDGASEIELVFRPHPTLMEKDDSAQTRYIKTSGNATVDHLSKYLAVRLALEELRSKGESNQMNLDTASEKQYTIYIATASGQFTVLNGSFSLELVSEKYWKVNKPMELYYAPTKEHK
Sequence of UniProt P19793 (P19793 whole entry, looked up): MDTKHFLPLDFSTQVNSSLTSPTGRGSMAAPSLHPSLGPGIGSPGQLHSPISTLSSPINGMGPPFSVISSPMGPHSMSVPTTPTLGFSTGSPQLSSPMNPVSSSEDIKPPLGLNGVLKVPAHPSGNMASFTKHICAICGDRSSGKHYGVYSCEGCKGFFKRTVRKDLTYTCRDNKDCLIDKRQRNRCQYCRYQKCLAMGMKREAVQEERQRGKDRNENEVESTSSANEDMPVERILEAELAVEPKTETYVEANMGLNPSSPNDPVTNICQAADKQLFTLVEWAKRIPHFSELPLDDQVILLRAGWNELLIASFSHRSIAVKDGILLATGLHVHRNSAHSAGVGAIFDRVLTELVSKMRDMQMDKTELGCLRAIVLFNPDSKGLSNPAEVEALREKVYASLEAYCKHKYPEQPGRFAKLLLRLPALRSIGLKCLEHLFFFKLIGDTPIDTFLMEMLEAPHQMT
Sequence of UniProt Q9BWG6 (Q9BWG6 whole entry, looked up): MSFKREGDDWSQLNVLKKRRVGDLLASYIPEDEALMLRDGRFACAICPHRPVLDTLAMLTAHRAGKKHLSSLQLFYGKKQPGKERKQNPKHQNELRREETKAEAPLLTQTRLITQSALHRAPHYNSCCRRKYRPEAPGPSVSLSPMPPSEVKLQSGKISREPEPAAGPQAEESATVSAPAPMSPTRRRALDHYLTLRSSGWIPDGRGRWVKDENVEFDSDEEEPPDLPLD
Sequence of UniProt Q96LT9 (Q96LT9 whole entry, looked up): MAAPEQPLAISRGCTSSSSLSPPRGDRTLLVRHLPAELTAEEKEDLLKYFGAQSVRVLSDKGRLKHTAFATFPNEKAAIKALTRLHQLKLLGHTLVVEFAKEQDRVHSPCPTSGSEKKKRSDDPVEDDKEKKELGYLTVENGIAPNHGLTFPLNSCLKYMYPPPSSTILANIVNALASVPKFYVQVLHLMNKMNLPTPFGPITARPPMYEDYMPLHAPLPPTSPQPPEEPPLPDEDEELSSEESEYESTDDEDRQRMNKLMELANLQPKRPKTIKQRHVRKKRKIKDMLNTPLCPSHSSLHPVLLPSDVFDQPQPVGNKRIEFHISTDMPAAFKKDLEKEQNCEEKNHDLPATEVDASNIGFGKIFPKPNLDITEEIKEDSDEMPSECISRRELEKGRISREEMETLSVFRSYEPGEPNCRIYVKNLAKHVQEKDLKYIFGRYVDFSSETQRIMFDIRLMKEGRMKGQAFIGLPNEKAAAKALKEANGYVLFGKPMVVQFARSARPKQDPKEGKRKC
Sequence of UniProt Q8TC12 (Q8TC12 whole entry, looked up): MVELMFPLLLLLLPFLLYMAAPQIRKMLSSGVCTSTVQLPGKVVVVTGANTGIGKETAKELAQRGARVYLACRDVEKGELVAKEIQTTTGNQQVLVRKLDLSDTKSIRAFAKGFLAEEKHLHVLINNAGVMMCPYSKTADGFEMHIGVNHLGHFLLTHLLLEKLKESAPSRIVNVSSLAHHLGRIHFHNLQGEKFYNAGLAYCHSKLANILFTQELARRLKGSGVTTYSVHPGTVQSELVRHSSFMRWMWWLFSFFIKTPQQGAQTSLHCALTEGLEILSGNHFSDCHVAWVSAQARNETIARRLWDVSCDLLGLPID
Sequence of UniProt Q96E14 (Q96E14 whole entry, looked up): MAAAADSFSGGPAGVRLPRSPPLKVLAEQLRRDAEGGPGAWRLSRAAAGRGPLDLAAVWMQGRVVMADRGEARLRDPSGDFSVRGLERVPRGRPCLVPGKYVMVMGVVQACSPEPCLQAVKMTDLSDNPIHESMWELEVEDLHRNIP

Row | Target | log2 fold change
1 | RXRA (UniProt P19793) | -0.093
2 | SATB2 (UniProt Q9UPW6) | -0.026
3 | RALGAPB isoform 3 (UniProt Q86X10) | -0.343
4 | SEMA4G isoform 2 (UniProt Q9NTN9) | -0.227
5 | SERAC1 (UniProt Q96JX3) | -0.096
6 | RNF17 (UniProt Q9BXT8) | 0.257
7 | QSER1, A0A3B3IRW6 | -0.036
8 | RPS6KA5 (UniProt O75582) | -0.071
9 | RHOU (UniProt Q7L0Q8) | -0.027
10 | RNF2 (UniProt Q99496) | -0.004
11 | RAD17 (UniProt O75943) | 0.042
12 | RFWD3 (UniProt Q6PCD5) | -0.036
13 | S100A6 (UniProt P06703) | 0.715 (active)
14 | SELENOK (UniProt Q9Y6D0) | -0.021
15 | RNF170 (UniProt Q96K19) | -0.201
16 | RYR1 (UniProt P21817) | 0.057
17 | SEC16A isoform 3 (UniProt O15027) | 0.068
18 | SCNM1 (UniProt Q9BWG6) | -0.092
19 | RAD54L (UniProt Q92698) | 0.095
20 | RMI2 (UniProt Q96E14) | -0.008
21 | RNPC3 (UniProt Q96LT9) | -0.022
22 | RECQL4 (UniProt O94761) | 0.043
23 | RDH11 (UniProt Q8TC12) | 0.021

Compound: CN1CCN(c2nc(C3=C(c4c[nH]c5ccccc45)C(=O)NC3=O)c3ccccc3n2)CC1 [sotrastaurin]
Test: as above
Procedure, shortened: as §1

Row | Target | log2 fold change
24 | RUFY2 isoform 1 (UniProt Q8WXA3) | 0.001
25 | RXRA (UniProt P19793) | 0.013
26 | SATB2 (UniProt Q9UPW6) | 0.032
27 | SEMA4G isoform 2 (UniProt Q9NTN9) | 0.004
28 | RNF17 (UniProt Q9BXT8) | 0.046
29 | QSER1, A0A3B3IRW6 | -0.014
30 | RPS6KA5 (UniProt O75582) | 0.185
31 | RHOU (UniProt Q7L0Q8) | 0.036
32 | RNF2 (UniProt Q99496) | -0.002
33 | RAD17 (UniProt O75943) | -0.004
34 | RFWD3 (UniProt Q6PCD5) | -0.017
35 | S100A6 (UniProt P06703) | -0.033
36 | RNF24 isoform 2 (UniProt Q9Y225) | 0.025
37 | RYR1 (UniProt P21817) | 0.091
38 | SCNM1 (UniProt Q9BWG6) | -0.023
39 | RBM4 isoform 3 (UniProt Q9BWF3) | 0.074
40 | ROBO2 isoform 3 (UniProt Q9HCK4) | -0.001
41 | RMI2 (UniProt Q96E14) | -0.01
42 | RNPC3 (UniProt Q96LT9) | -0.074
43 | RLIM (UniProt Q9NVW2) | -0.055
44 | RECQL4 (UniProt O94761) | -0.017
45 | RDH11 (UniProt Q8TC12) | 0.022
46 | RBM45 (UniProt Q8IUH3) | 0.077
